These results are taken from PubChem BioAssay (NCATS).

Test in all cases: qHTS profiling for inhibitors of Plasmodium falciparum proliferation (AID 504749); also: nearly all actives have a fitted effect of over 60% in size
Settings in all cases: P. falciparum in erythrocytes, SYBR Green DNA, 72 h; series mostly up to 28.7 µM
(In general: qHTS replaces the single test concentration by a dilution series.)

In one assay the test system is 7G8. The method, boiled down:
(§1)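 SYBR Green fluorescence (ex 485 nm, em 535 nm) reports parasite DNA after 72 h compound exposure of infected red cells at 0.3% parasitemia, 2.5% hematocrit; signal normalized to 0.29 uM artemisinin and vehicle wells.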

For the next assay, the system named is AA1029. The method, boiled down:
as §1

The test system of a further assay is AS120. The method, boiled down: as §1
A further assay relates to ATS189. The method, boiled down:
as §1

For another assay, the system named is ATS95. The method, boiled down: as §1
In a further assay the test system is C2A. A digest of the protocol:
as §1

The test system of a further assay is CP185. The method, boiled down:
as §1

In a further assay the test system is CP191. The method, boiled down: as §1
The next assay deals with CP192. The method, boiled down: as §1
The next assay concerns CP194. A digest of the protocol: as §1
For the next assay, the system named is CP201. The method, boiled down: as §1
The next assay relates to CP203. The method, boiled down: as §1
Another assay has as its system CP211. A digest of the protocol:
as §1

The next assay concerns CP215. A digest of the protocol:
as §1

The test system of the next assay is CP217. The method, boiled down: as §1
A further assay relates to CP237. A digest of the protocol: as §1
For a further assay, the system named is CP238. The method, boiled down:
as §1

Another assay relates to CP247. A digest of the protocol: as §1
A further assay relates to CP250. A digest of the protocol: as §1
The subject of another assay is CP252. A digest of the protocol:
as §1

Inconclusive results are not listed. Activity calls are given as the source filed them. Calls follow the shape of the dose curve; as a rule, active = well fitted inhibition curve with a large enough effect; inconclusive = small, poorly fitted or top-dose-only effect; inactive = flat fitted curve, though single readings scatter.
Potency is read from the fitted curve at half-maximal effect.

`Cc1ccc(S(=O)(=O)NCl)cc1`: the Potency result in the assay on 7G8, in the assay with AA1029, in the assay on AS120, with ATS189, in the assay on ATS95 and with C2A was “inactive” throughout. The Potency entry in the assay with CP185, in the assay with CP191, with CP192, with CP194, in the assay on CP201 and in the assay with CP203 was “inactive” each time. Also, the Potency result in the assay on CP211, with CP215, in the assay with CP217, in the assay on CP237, in the assay with CP238 and in the assay with CP247 was “inactive” in each case. Moreover, the Potency result with CP250 and in the assay with CP252 was “inactive” throughout.
Take `CC(=O)Nc1ccc(OC(=O)c2ccccc2O)cc1`: the Potency result in the assay with 7G8, with AA1029, with AS120, in the assay with ATS189, with ATS95 and with C2A was “inactive” each time. Also, the Potency result in the assay with CP185, with CP191, in the assay with CP192, with CP194, in the assay with CP201 and in the assay with CP203 was “inactive” each time. Besides, the Potency result with CP211, in the assay on CP215, in the assay on CP217, in the assay on CP237, in the assay with CP238 and with CP247 was “inactive” in each case. Moreover, the Potency result in the assay on CP250 and with CP252 was “inactive” each time.
Take `O=C(O)Cc1cc(I)c(Oc2ccc(O)c(I)c2)c(I)c1`: the Potency result in the assay with 7G8, in the assay with AA1029, in the assay with AS120, in the assay on ATS189, with ATS95 and with C2A was “inactive” each time. Further, the Potency entry with CP185, with CP191, with CP192, in the assay with CP194, in the assay on CP201 and in the assay with CP203 was “inactive” each time. Further, the Potency entry in the assay with CP211, with CP215, in the assay with CP217, in the assay with CP237, in the assay on CP238 and with CP247 was “inactive” each time. Besides, the Potency result with CP250 and with CP252 was “inactive” in each case.
Take `CC/C(=C(/CC)c1ccc(OP(=O)(O)O)cc1)c1ccc(OP(=O)(O)O)cc1`: the Potency result with 7G8, in the assay on AA1029, in the assay on AS120, in the assay with ATS189, in the assay with ATS95 and with C2A was “inactive” in each case. In addition, the Potency entry in the assay with CP185, in the assay with CP191, in the assay on CP192, in the assay with CP194, in the assay with CP201 and in the assay with CP203 was “inactive” throughout. In addition, the Potency entry in the assay with CP211, with CP215, in the assay on CP217, in the assay on CP237, with CP238 and with CP247 was “inactive” each time. The Potency entry with CP250 and in the assay on CP252 was “inactive” throughout.
Regarding `CCCCCCCCCCCCCC(=O)OCC(COP(=O)([O-])OCC[N+](C)(C)C)OC(=O)CCCCCCCCCCCCC` (stereo not given), the Potency result in the assay with 7G8, with AA1029, in the assay on AS120, in the assay on ATS189, in the assay with ATS95 and in the assay on C2A was “inactive” throughout. In addition, the Potency result with CP185, in the assay on CP191, with CP192, in the assay with CP194, in the assay with CP201 and in the assay on CP203 was “inactive” in each case. In addition, the Potency entry in the assay with CP211, in the assay with CP215, with CP217, with CP237, in the assay with CP238 and in the assay on CP247 was “inactive” throughout. For the same compound, the Potency entry in the assay with CP250 and in the assay with CP252 was “inactive” throughout.
For the compound `OC1OC[C@@H](O)[C@H](O)[C@@H]1O` (stereo not given in full), the Potency result in the assay with 7G8, in the assay on AA1029, with AS120, in the assay with ATS189, with ATS95 and in the assay on C2A was “inactive” throughout. The Potency result in the assay on CP185, in the assay on CP191, in the assay with CP192, in the assay on CP194, in the assay on CP201 and in the assay on CP203 was “inactive” throughout. Further, the Potency entry in the assay with CP211, in the assay on CP215, in the assay with CP217, in the assay with CP237, in the assay on CP238 and with CP247 was “inactive” throughout. For the same compound, the Potency entry in the assay with CP250 and with CP252 was “inactive” each time.
For `CCCCCCCCCCCC(=O)N(CCO)CCO`, the Potency result in the assay on 7G8, in the assay with AA1029, with AS120, in the assay with ATS189, in the assay with ATS95 and with C2A was “inactive” in each case. Moreover, the Potency result with CP185, in the assay with CP191, in the assay on CP192, in the assay with CP194, in the assay on CP201 and in the assay on CP203 was “inactive” in each case. The Potency result in the assay with CP211, with CP215, in the assay on CP217, with CP237, with CP238 and in the assay on CP247 was “inactive” throughout. Further, the Potency entry in the assay on CP250 and with CP252 was “inactive” each time.
Take `CCCCC(CC)CCC(CC(C)C)OS(=O)(=O)O` (stereo not given): the Potency entry with 7G8, with AA1029, in the assay on AS120, with ATS189, with ATS95 and in the assay on C2A was “inactive” each time. For the same compound, the Potency entry with CP185, with CP191, in the assay with CP192, in the assay with CP194, with CP201 and in the assay with CP203 was “inactive” in each case. Moreover, the Potency entry with CP211, in the assay on CP215, in the assay with CP217, with CP237, in the assay with CP238 and in the assay with CP247 was “inactive” in each case. In addition, the Potency entry in the assay with CP250 and in the assay with CP252 was “inactive” throughout.
For `C=CC[C@@H]1/C=C(\C)C[C@H](C)C[C@H](OC)[C@H]2O[C@@](O)(C(=O)C(=O)N3CCCC[C@H]3C(=O)O[C@H](/C(C)=C/[C@@H]3CC[C@@H](O)[C@H](OC)C3)[C@H](C)[C@@H](O)CC1=O)[C@H](C)C[C@@H]2OC`, the Potency is 1000 nM (active) in the assay with 7G8; 2000 nM (active) in the assay with AA1029; 1410 nM (active) with AS120; 1000 nM (active) with ATS189; 2240 nM (active) in the assay on ATS95; 251 nM (active) in the assay on C2A. Further, the Potency is 891 nM (active) in the assay on CP185; 1260 nM (active) with CP191; 3790 nM (active) in the assay with CP192; 4260 nM (active) with CP194; 5360 nM (active) with CP201; 4780 nM (active) in the assay with CP203. The Potency in the assay on CP211 was 4780 nM (active); in the assay on CP215, 3790 nM (active); in the assay on CP217 it was 3160 nM (active); in the assay on CP237 it was 708 nM (active); in the assay with CP238, 1120 nM (active); in the assay on CP247, 1410 nM (active). The Potency was 891 nM (active) in the assay with CP250 and 1000 nM (active) with CP252.
With `O=C(O)Cc1nn(Cc2ccc(Br)cc2F)c(=O)c2ccccc12`, the Potency entry with 7G8, with AA1029, in the assay on AS120, in the assay on ATS189, with ATS95 and in the assay with C2A was “inactive” throughout. Moreover, the Potency entry in the assay on CP185, in the assay with CP191, with CP192, in the assay with CP194, with CP201 and in the assay with CP203 was “inactive” each time. The Potency entry with CP211, in the assay with CP215, in the assay with CP217, with CP237, with CP238 and with CP247 was “inactive” in each case. For the same compound, the Potency entry in the assay on CP250 and with CP252 was “inactive” in each case.
As for `CC(=O)Oc1cccc(C(=O)O)c1OC(C)=O`, the Potency entry in the assay on 7G8, in the assay with AA1029, with AS120, in the assay with ATS189, with ATS95 and in the assay on C2A was “inactive” in each case. The Potency entry with CP185, in the assay with CP191, in the assay on CP192, in the assay with CP194, in the assay on CP201 and with CP203 was “inactive” each time. Further, the Potency result in the assay on CP211, in the assay with CP215, with CP217, in the assay with CP237, in the assay with CP238 and in the assay with CP247 was “inactive” each time. Also, the Potency result in the assay with CP250 and with CP252 was “inactive” throughout.
Take `OC[C@H]1O[C@@H]2O[C@H]3[C@H](O)[C@@H](O)[C@@H](O[C@H]4[C@H](O)[C@@H](O)[C@@H](O[C@H]5[C@H](O)[C@@H](O)[C@@H](O[C@H]6[C@H](O)[C@@H](O)[C@@H](O[C@H]7[C@H](O)[C@@H](O)[C@@H](O[C@H]1[C@H](O)[C@H]2O)O[C@@H]7CO)O[C@@H]6CO)O[C@@H]5CO)O[C@@H]4CO)O[C@@H]3CO`: the Potency entry in the assay on 7G8, with AA1029, in the assay on AS120, in the assay with ATS189, in the assay on ATS95 and with C2A was “inactive” each time. For the same compound, the Potency entry with CP185, with CP191, in the assay on CP192, in the assay with CP194, with CP201 and with CP203 was “inactive” in each case. Besides, the Potency entry in the assay with CP211, with CP215, with CP217, with CP237, in the assay with CP238 and in the assay with CP247 was “inactive” throughout. Besides, the Potency entry in the assay with CP250 and in the assay on CP252 was “inactive” throughout.
For the compound `CC1=CC(=C(c2ccc(N)cc2)c2ccc(N)cc2)C=CC1=N`, the Potency in the assay with 7G8 was 5010 nM (active); in the assay with AA1029, 2240 nM (active); with AS120, 2240 nM (active); with ATS189 it was 2820 nM (active); in the assay with ATS95 it was 2820 nM (active); in the assay with C2A it was 631 nM (active). Besides, the Potency with CP185 was 3980 nM (active); with CP191 it was 1780 nM (active); in the assay with CP192, 4260 nM (active); in the assay on CP194 it was 3790 nM (active); in the assay with CP201, 5360 nM (active); in the assay on CP203, 4260 nM (active). Also, the Potency with CP211 is 4260 nM (active); in the assay on CP215, 4780 nM (active); with CP217, 3550 nM (active); in the assay with CP237, 3160 nM (active); in the assay on CP238, 3550 nM (active); in the assay on CP247 it was 1120 nM (active). The Potency in the assay with CP250 was 1000 nM (active); with CP252, 3160 nM (active).
